Test results from PubChem BioAssay AID492956 (The Scripps Research Institute Molecular Screening Center, 2010).
The campaign covered roughly 340,000 compounds. About 3,300 (0.97%) were called active. The full list was thinned out, with actives kept by preference. Values without a mark were called inactive.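 How the source made its calls: active means inhibition above the mean over all tested compounds plus 3 SD (cut at about 30% in these data); inactive means the rest.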

Target: Platelet-activating factor acetylhydrolase 2, cytoplasmic (Homo sapiens) (UniProt Q99487)
Assay: PAFAH2 enzyme inhibitors, primary screen, biochemical, fluorescence polarization, human (AID 492956);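 further: inhibitors block probe labeling of enzyme so polarization drops; 0% = enzyme with DMSO and 100% = wells lacking PAFAH2 protein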
Details: recombinant PAFAH2, FP-rhodamine activity probe, at 3.39 µM, active compounds read high

Compound	inhibition
CCc1cccc(C)c1NC(=O)COC(=O)CNC(=O)c1cccs1	5.02%
O=c1oc2ccccc2c(NC2CCCCC2)c1NS(=O)(=O)c1ccc(Cl)cc1	5.54%
CCC(C)N1C(=S)SC(C)(C)C1N(O)C(=O)NC1CCCCC1 (stereo not given)	0.18%
Cc1nnsc1C(=O)NCc1c(F)cccc1Cl	2.19%
CC(C)(C)c1ccccc1NC(=O)CN1C(=O)NC2(CCCC2)C1=O	-2.59%
COc1ccc(C2=NN(c3nc4ccccc4s3)C(=O)C2)cc1	48.2% (active)
Cc1cn(C2CC(O)C(CO)O2)c(=O)n(CCCc2ccccc2)c1=O (stereo not given)	-0.23%
COc1ccc(C(=O)OCC(=O)NCCCc2ccccc2)cc1OC	55.4% (active)
O=c1ccc2cc(S(=O)(=O)Nc3ccccc3F)ccc2o1	0.74%
O=C(COC(=O)c1cccs1)Nc1ccccc1Cl	73.2% (active)
CCOc1ccccc1NS(=O)(=O)c1cc2c3c(c1)C(C)C(=O)N3CCC2 (stereo not given)	6.38%
Cc1ccc2[nH]c(=O)c(CN3CCCCC3)c(-c3ccccc3)c2c1	6.01%
Cc1ccc(NC(=O)CN(C)S(=O)(=O)c2cnc[nH]2)cc1C	4.95%
COc1cc(C(c2c(NC(=O)c3ccco3)sc(C)c2C)N2CCOCC2)cc(OC)c1OC (stereo not given)	2.1%
CCN(CC)CCCN1C(=O)C(=O)/C(=C(/O)c2c(C)nc3ccccn23)C1c1ccc(C)o1 (stereo not given)	-8%
COC(=O)C1=C(C)NC(=S)NC1c1ccc(OCC(=O)N2CC(C)OC(C)C2)c(OC)c1 (stereo not given)	-0.58%
Cc1cc(NC(=O)COC(=O)c2ccc(F)c(S(=O)(=O)N3CCOCC3)c2)no1	8.91%
O=[N+]([O-])c1cc(Cl)cc(/C=N/NC(=S)Nc2cc(S(=O)(=O)N3CCOCC3)ccc2Cl)c1O	85.2% (active)
O=C(COC(=O)c1n[nH]c2ccccc12)Nc1ccccc1Br	47.3% (active)
O=C(Nc1ccc(F)cc1)c1cccnc1N1CCOCC1	-2.86%
O=C(CN1CCc2ccccc2C1)Nc1cccc(S(=O)(=O)N2CCOCC2)c1	5.27%
Cc1ccc(OCC(=O)Nc2cccc3c2CCCC3)cc1C	-17.9%
CCCCCN1CC(O)=C(c2ccccc2)C1=N	-3.01%

Compound	inhibition
O=C1NCC(c2ccccc2)(c2ccccc2)C(=O)N1	-5.72%
Cc1cccc(/C(N)=N/OC(=O)c2ccccc2Cl)c1	-5.1%
Cc1nc([N+](=O)[O-])nn1C12CC3CC(CC(Br)(C3)C1)C2	4.57%
CC(=O)NS(=O)(=O)c1ccccc1	-3.11%
C=CCc1c(C)nc2cc(-c3ccccc3)[nH]n2c1=O	0.26%
NS(=O)(=O)c1cccc(NC(=O)COC(=O)/C=C/c2ccco2)c1	26.1%
O=C(CN(Cc1ccccc1)C(=O)c1ccc2c(c1)OCCO2)NCc1ccc2c(c1)OCO2	1.54%
CC(C)c1ccc(NC(=O)COC(=O)c2ccc(CN3CCCC3=O)cc2)cc1	85% (active)
C/C(Cn1nnc2ccccc21)=N\OC(=O)c1cc(F)c(F)cc1Cl	75.7% (active)
CC(=O)Nc1ccc(Nc2c([N+](=O)[O-])cc(S(C)(=O)=O)cc2[N+](=O)[O-])cc1	3.4%
COc1cccc(C2=CC(=O)C[C@H](c3ccc(F)cc3)C2)c1OC	-13.9%
CC1CC1C(=O)OCC(=O)Nc1cccc(F)c1 (stereo not given)	78.9% (active)
O=C(NCc1cc(C(F)(F)F)cc(C(F)(F)F)c1)C1CC(c2cccc(F)c2)=NO1 (stereo not given)	6.39%
Cc1ccc(S(=O)(=O)N(NC2=NS(=O)(=O)c3ccccc32)C(=O)c2ccccc2)cc1	-5.48%
O=[N+]([O-])c1ccc(N2CCOCC2)cc1	6.57%
O=C1C2C3C=CC(C3)C2C(=O)N1c1ncc([N+](=O)[O-])s1 (stereo not given)	3.52%
O=C(COC(=O)c1ccccc1SCC(=O)NC1CCCCC1)NC1CCCCC1	59.5% (active)
CSc1ncc(C(=O)NCCCc2ccccc2)c(C)n1	-6.77%
O=C(COC(=O)CCc1c[nH]c(=O)[nH]1)Nc1ccccc1Cl	1.19%
O=C(CCNC(=O)c1ccc(Cl)cc1)NC1CCCc2ccccc21 (stereo not given)	0.23%
COC(=O)c1cc(OCC(=O)NC2CCCc3ccccc32)cc(C(=O)OC)c1 (stereo not given)	0.45%
COc1ccc(C(=O)C2CCCN(C(=O)c3cc4nc(C)cc(C)n4n3)C2)cc1F (stereo not given)	-3.28%
Cc1cccc(CN2CCN(Cc3cnn(-c4ccccc4F)c3)CC2CCO)n1 (stereo not given)	-6.68%

Compound	inhibition
Oc1c(Cl)cc(Cl)c(Cl)c1Cc1c(O)c(Cl)cc(Cl)c1Cl	49.4% (active)
COc1cccc(CNC(=O)C2CCN(S(=O)(=O)c3cccc4cccnc34)CC2)c1	-7.61%
NC(=O)CSc1nnc(NC(=O)c2ccc3ccccc3c2)s1	1.32%
Cn1c(=O)c(C(=O)Nc2ncccn2)c(O)c2ccccc21	-2.23%
O=C(OCCOc1ccccc1F)c1cc(S(=O)(=O)N2CCOCC2)ccc1F	-1.58%
C=CCNc1nnc(SCC(=O)N2CCCCC2)c2ccccc12	-3.63%
COc1ccc(C(=O)ON=C2c3ccccc3-c3ccccc32)cc1OC	72.8% (active)
CCOC(=O)CCCN1CC(O)=C(c2nc3ccccc3s2)C1=N	34.8% (active)
COc1ccc(NC(=O)COC(=O)c2n[nH]c3ccccc23)c(OC)c1	7.22%
C=CCN1C2CCCC1CC(NC(=S)Nc1cccc(OC)c1)C2 (stereo not given)	1.32%
COCCNC(=O)NC(=O)COC(=O)C1(c2ccc(Cl)cc2)CC1	13%
Cc1cc(C(=O)CCC(=O)NNC(=O)c2ccccc2O)c(C)s1	7.6%
O=C(Nc1cccc(S(=O)(=O)NC2=NCCC2)c1)c1ccc(F)cc1F	-3.56%
COCCCN1C(=O)C(=O)/C(=C(/O)c2ccc(S(=O)(=O)N3CCOCC3)cc2)C1c1ccc(F)cc1 (stereo not given)	1.52%
CC1=C(C)CC(C(=O)NNC(=O)c2ccccc2O)C(C(=O)O)C1 (stereo not given)	-2.13%
Cc1noc(C)c1C(=O)NC(C)c1ccc2c(c1)OCO2 (stereo not given)	-1.75%
COc1ccccc1CNC(=O)COC(=O)CNS(=O)(=O)c1ccc(NC(C)=O)cc1	-2.61%
Cc1cc(C)n(CC(C)NCc2c(C(=O)N3CCOCC3)nc3c(C)cccn23)n1 (stereo not given)	-0.83%
COc1ccc(Cl)cc1C(=O)OCC(=O)NCc1cccs1	1.83%
Cn1nccc1NC(=O)CC(CC(=O)O)c1ccccc1 (stereo not given)	4.64%
CN1CCC(OC(=O)COc2ccc(Cl)cc2Cl)CC1	-2.95%
COc1ccc(C(=O)Nc2cccc(/C=C(/CCC(=O)O)c3nc4ccccc4s3)c2)cc1	-4.68%
CC1=NC2(CCCc3c2no[n+]3[O-])N(O)C1(C)C (stereo not given)	-4.68%

Compound	inhibition
COc1cc(NC(=S)NCCSc2ccc(C)cc2)cc(OC)c1	5.74%
O=C(CCN1CCN(C/C=C/c2ccccc2)CC1)Nc1cccc(F)c1	-0.13%
O=S(=O)(c1ccc(Cl)cc1)c1nc(-c2ccco2)oc1N1CCCCC1	-0.15%
Cc1ccc(S(=O)(=O)N(C)C)cc1NC(=O)COC(=O)/C=C/c1cccs1	59.3% (active)
COc1ccccc1Nc1nc(N)nc(CSC(=S)N2CCOCC2)n1	30.8% (active)
O=C1C2(c3ccccc3)CN(CCCO)CC1(c1ccccc1)CN(CCCO)C2	7.66%
Cc1nc(N)nc(Cl)c1CCC1OCCO1	-3.02%
CC(C)(C)NC(=O)CSc1nnc(NC(=O)CCc2ccccc2)s1	0.99%
COc1ccc(N(C(=O)c2cccnc2)S(=O)(=O)c2ccc(OC)c(OC)c2)cc1	-3.27%
CCn1c(CNC(=O)c2ccccc2)nnc1SCC(=O)N1CCN(c2ccccc2)CC1	-4.72%
CN(C)S(=O)(=O)c1ccc(NC(=O)COC(=O)Cn2[nH]c(=O)c3ccccc3c2=O)cc1	1.37%
O=[N+]([O-])c1cc(S(=O)(=O)NCCc2ccccn2)ccc1Cl	4.86%
CN(C)S(=O)(=O)c1ccc(NC(=O)COC(=O)c2n[nH]c3ccccc23)cc1	-1.53%
O=C1C=C(NS(=O)(=O)c2ccccc2)C(=O)c2ccccc21	5.32%
O=C(COC(=O)CNS(=O)(=O)c1ccccc1)NC12CC3CC(CC(C3)C1)C2	1.43%
Nc1c(C(=O)OCC(=O)Nc2ccc(OC(F)F)cc2)[nH]c(=O)[nH]c1=O	5.59%
Nc1ccc(C(=O)OCC(=O)NC2CCCc3ccccc32)cc1[N+](=O)[O-] (stereo not given)	56.6% (active)
CN(CC(=O)Nc1ccc(OC(F)F)cc1)S(=O)(=O)/C=C/c1ccccc1	3.38%
O=C(COC(=O)c1ccc(Cl)nc1)NCc1ccc2c(c1)OCO2	5.61%
CCc1ccc(C(=O)OCC(=O)Nc2cccc(S(=O)(=O)NC3=NCCCCC3)c2)cc1	52.3% (active)
O=C(C1CCN(Cc2ccc(Cl)cc2)CC1)N1CCN(Cc2ccc3c(c2)OCO3)CC1	2.96%
